Experimental data published in PubChem BioAssay (NCATS).
Records with an inconclusive call do not appear. Entries that show only a call come without a potency. Calls of active or inactive are those of the source. Unless noted, calls come from the whole dose curve.

Key:
[1] = qHTS for Inhibitors of the Functional Ribonucleoprotein Complex (vRNP) of Lassa (LASV) Arenavirus: LASV Primary Screen - GLuc reporter signal (AID 1347082; calls by dose curve; tested in HEK293 reporter line; note: nearly all actives have a fitted effect of over 60% in size; note: potency is the fitted concentration of half-maximal effect)
[2] = qHTS for Inhibitors of the Functional Ribonucleoprotein Complex (vRNP) of Lassa (LASV) Arenavirus: Viability assay - alamar blue signal for LASV Primary Screen (AID 1347083; calls by dose curve; tested in HEK293 reporter line; note: nearly all actives have a fitted effect of over 80% in size; note: potency is the fitted concentration of half-maximal effect)
[3] = qHTS for Inhibitors of the Functional Ribonucleoprotein Complex (vRNP) of Lymphocytic Choriomeningitis Arenaviruses (LCMV): Viability assay - alamar blue signal for LCMV Primary Screen (AID 1347085; calls by dose curve; tested in HEK293 reporter line; note: nearly all actives have a fitted effect of over 80% in size; note: potency is the fitted concentration of half-maximal effect)
[4] = target: Nucleoprotein (Lymphocytic choriomeningitis virus (strain Armstrong)) (UniProt P09992); test: qHTS for Inhibitors of the Functional Ribonucleoprotein Complex (vRNP) of Lymphocytic Choriomeningitis Arenaviruses (LCMV): LCMV Primary Screen - GLuc reporter signal (AID 1347086); note: series mostly up to about 57 µM; nearly all actives have a fitted effect of over 70% in size
Chain of Nucleoprotein (Lymphocytic choriomeningitis virus (strain Armstrong)) (P09992 whole entry, looked up): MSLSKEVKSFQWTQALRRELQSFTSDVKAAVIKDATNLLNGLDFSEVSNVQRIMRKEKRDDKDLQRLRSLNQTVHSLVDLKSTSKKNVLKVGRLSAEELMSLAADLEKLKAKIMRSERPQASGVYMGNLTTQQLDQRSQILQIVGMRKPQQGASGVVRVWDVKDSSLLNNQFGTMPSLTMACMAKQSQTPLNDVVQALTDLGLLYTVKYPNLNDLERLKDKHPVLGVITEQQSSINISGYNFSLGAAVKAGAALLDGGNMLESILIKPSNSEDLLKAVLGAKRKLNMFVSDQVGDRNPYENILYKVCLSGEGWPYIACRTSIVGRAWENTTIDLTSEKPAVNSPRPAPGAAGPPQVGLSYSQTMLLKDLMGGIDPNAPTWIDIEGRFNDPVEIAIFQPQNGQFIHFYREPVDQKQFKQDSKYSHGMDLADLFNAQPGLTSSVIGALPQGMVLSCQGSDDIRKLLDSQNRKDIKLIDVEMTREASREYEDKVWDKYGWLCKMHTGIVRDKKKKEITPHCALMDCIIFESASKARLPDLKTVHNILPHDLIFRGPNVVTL

SMILES: CC1=CC[C@@]23C[C@@H]1C(C)(C)[C@@H]2CC[C@H]3C
- Potency [1]: inactive
- Potency [2]: inactive
- Potency [3]: inactive
- Potency [4]: inactive

SMILES: CCC(=C(CC)c1ccc(O)cc1)c1ccc(O)cc1
- Potency [1]: inactive
- Potency [2]: 15.3 nM (active)
- Potency [3]: 13.7 nM (active)

SMILES: C=CC(C)(C)c1c2occc2c(O)c2ccc(=O)oc12
- Potency [1]: inactive
- Potency [2]: inactive

SMILES: COc1cc(OC)c2c(=O)cc(-c3ccccc3)oc2c1
- Potency [1]: inactive
- Potency [2]: inactive
- Potency [3]: inactive

SMILES: CC(=O)OC[C@]1(OC(C)=O)C[C@@]23CC[C@H]4[C@@](C)(CCC[C@@]4(C)C(=O)O)[C@@H]2CC[C@@H]1C3
- Potency [1]: inactive
- Potency [2]: inactive
- Potency [3]: inactive
- Potency [4]: inactive

SMILES: COC(=O)c1ccc2c(c1)C(NC(C)=O)CCc1cc(OC)c(OC)c(OC)c1-2 (configuration not stated)
- Potency [1]: inactive
- Potency [2]: inactive

SMILES: CC1(C)CCC[C@@]2(C)[C@@H]1CC[C@@]1(C)OC(=O)C[C@H]21
- Potency [1]: inactive
- Potency [2]: inactive
- Potency [3]: inactive
- Potency [4]: inactive

SMILES: COc1cccc2c1C(=O)c1c(O)c3c(c(O)c1C2=O)C[C@@](O)(C(=O)CO)C[C@H]3O[C@H]1C[C@H](N)[C@H](O)[C@H](C)O1
- Potency [1]: 13700 nM (active)
- Potency [2]: 1090 nM (active)
- Potency [3]: 863 nM (active)

SMILES: O=C1NC(=O)C(=Cc2ccc3c(c2)OC(F)(F)O3)S1
- Potency [1]: inactive
- Potency [2]: inactive

SMILES: CCCCCCC[C@@H](C/C=C/CCC(=O)N(C)C/C(=C/Cl)C/C(=C\C(=O)N1C[C@H](O)CC1=O)OC)OC
- Potency [1]: inactive
- Potency [2]: inactive
- Potency [3]: inactive

SMILES: O=C(C=Cc1ccc(O)cc1)c1ccc(O)cc1O
- Potency [1]: inactive
- Potency [2]: inactive
- Potency [3]: inactive

SMILES: CCC12CCCN3CCC4(C(=C(C(=O)OC)C1)Nc1ccccc14)C32 (configuration not stated)
- Potency [1]: inactive
- Potency [2]: inactive
- Potency [3]: inactive

SMILES: CN[C@@H]1CN(c2ccc3c(=O)c(C(=O)O)cn(-c4nccs4)c3n2)C[C@@H]1OC
- Potency [1]: inactive
- Potency [2]: 10600 nM (active)
- Potency [3]: 15000 nM (active)

SMILES: CC[C@H]1OC(=O)[C@H](C)C(=O)[C@H](C)[C@@H](O[C@H]2O[C@H](C)C[C@H](N(C)C)[C@@H]2O)[C@](C)(OC)C[C@@H](C)C(=O)[C@H](C)[C@H]2N(CCCCn3cnc(-c4cccnc4)c3)C(=O)O[C@]12C
- Potency [1]: inactive
- Potency [2]: inactive
- Potency [3]: inactive

SMILES: O=C1CCCCCCCCCCCCCCCO1
- Potency [1]: inactive
- Potency [2]: inactive
- Potency [3]: inactive
- Potency [4]: inactive

SMILES: COc1cc2nc(-c3cc(F)ccc3O)nc(N[C@@H]3CNC[C@@H]3C(C)(C)O)c2cc1OC
- Potency [1]: 1370 nM (active)
- Potency [2]: 1090 nM (active)
- Potency [3]: 8630 nM (active)

SMILES: O=C(/C=C/c1ccc(O)c(O)c1)c1ccc(O[C@@H]2O[C@H](CO)[C@@H](O)[C@H](O)[C@H]2O)c(O)c1O
- Potency [1]: inactive
- Potency [2]: inactive

SMILES: CON=C(C(=O)N[C@@H]1C(=O)N2C(C(=O)O)=C(CSC(=O)c3ccco3)CS[C@H]12)c1csc(N)n1
- Potency [1]: inactive
- Potency [2]: inactive

SMILES: C=CCCCCCCCCCCCC(O)CC(O)COC(C)=O (configuration not stated)
- Potency [1]: inactive
- Potency [2]: inactive
- Potency [3]: inactive
- Potency [4]: inactive

SMILES: C=C(C=O)C[C@@H]1C[C@H](O)C2OC3C[C@]4(C)OC5/C=C\CC6OC7C(CC=CCC6OC5CCCC4OC3CC2O1)OC1CC2OC3CC(=O)OC3C[C@@H](C)C[C@@]2(C)OC1C[C@@H]7C (some centres not stated)
- Potency [1]: inactive
- Potency [2]: inactive
- Potency [3]: inactive
- Potency [4]: inactive

SMILES: C=C(CC1CC(O)[C@]2(C)OC3CC4OC5C[C@]6(C)O[C@]7(C)CCC8OC9C[C@]%10(C)OC%11C(C)=CC(=O)OC%11CC%10OC9C[C@@H](C)C8OC7CC6O[C@]5(C)C/C=C\C4OC3CC2O1)C(=O)O (some centres not stated)
- Potency [1]: inactive
- Potency [2]: inactive
- Potency [3]: inactive
- Potency [4]: inactive

SMILES: C=C(C)C(Cc1c(OC)ccc(C(=O)/C=C/c2ccc(O)cc2)c1O)OO (configuration not stated)
- Potency [1]: inactive
- Potency [2]: inactive
- Potency [3]: inactive

SMILES: CCC(=C(c1ccc(O)cc1)c1ccc(OCCNC)cc1)c1ccccc1
- Potency [1]: 3430 nM (active)
- Potency [2]: 3430 nM (active)
- Potency [3]: 13700 nM (active)

SMILES: Cc1cc(Nc2ncc3c(n2)N(C)C(=O)N(c2cc(NC(=O)c4cccc(C(F)(F)F)c4)ccc2C)C3)n(C)n1
- Potency [1]: 3850 nM (active)
- Potency [2]: 611 nM (active)
- Potency [3]: 1530 nM (active)

SMILES: CC(C)(O)CC(=O)NCCn1ccc2ncnc(Nc3ccc(Oc4cccc(C(F)(F)F)c4)c(Cl)c3)c21
- Potency [1]: inactive
- Potency [2]: inactive
- Potency [3]: 769 nM (active)
